What all share (assay): NCI-60 one-dose screen, 48 h (100 = growth as untreated, 0 = no growth, -100 = all killed)
Details in all cases: 10 µM unless noted

Assay [1] deals with SK-MEL-2 melanoma.
For assay [2], the system named is EKVX NSCLC.
In assay [3] the test system is UO-31 renal.
Assay [4] deals with TK-10 renal.
In assay [5] the test system is ACHN renal.
Assay [6] concerns CAKI-1 renal.
Assay [7] relates to A498 renal.
In assay [8] the test system is CCRF-CEM leukemia.
Assay [9] deals with MOLT-4 leukemia.
Assay [10] concerns SR leukemia.
Assay [11] has as its system RPMI-8226 leukemia.
In assay [12] the test system is OVCAR-8 ovarian.
Assay [13] concerns OVCAR-5 ovarian.
Assay [14] deals with OVCAR-4 ovarian.
In assay [15] the test system is SK-OV-3 ovarian.
Assay [16] concerns IGROV1 ovarian.
Assay [17] concerns OVCAR-3 ovarian.
For assay [18], the system named is HS 578T breast.
In assay [19] the test system is NCI/ADR-RES ovarian.

About 83,000 compounds went through this panel and 20% of them were active in at least one assay; those are over-represented in the sample as a whole.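 Cells were grown in 96-well plates and exposed to the test compound at a single concentration for 48 hours; results are reported as percent growth, with values below 10 considered active.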 Values without a mark were called inactive. Active and inactive are the calls of the source.

As for `CCc1ccc(SC2c3cc(OC)ccc3Oc3nc(N)c(C#N)c(N)c32)cc1` (stereo not drawn), the growth in assay [1] was -88.8% (active); in assay [2], -76.2% (active); in assay [3] it was 4.16% (active); in assay [4], -50.1% (active); in assay [5] it was 3.73% (active); in [6] it was -56.5% (active). Also, the growth in [7] was -87.9% (active); in assay [8] it was 1.76% (active); in [9], -50.1% (active); in [10], -62% (active); in assay [11] it was -15.6% (active); in assay [12], 0.0543% (active). Also, the growth in assay [13] was -4.3% (active); in assay [14], -13.3% (active); in assay [15], -23.3% (active); in assay [16], -69.6% (active); in assay [17], -48.3% (active); in assay [18] it was -40.5% (active). In addition, in [19], the growth is 0.784% (active).

In the case of `Cc1cc(C)c2[nH]c(=O)c(C(c3nnnn3Cc3ccc4c(c3)OCO4)N3CCN(C)CC3)cc2c1` (stereo not drawn), the growth in [1] is 105%; in [2], 106%; in assay [3], 103%; in assay [4] it was 115%; in assay [5] it was 106%; in assay [6] it was 97.7%. The growth in assay [7] was 102%; in [8] it was 119%; in assay [9], 82.3%; in assay [10], 96.9%; in [11], 100%; in assay [13], 108%. Besides, the growth in [14] was 108%; in assay [15] it was 111%; in assay [16], 111%; in [17], 122%; in assay [18] it was 108%; in assay [19] it was 108%.

Regarding `COc1ccc2oc(=O)c(-c3csc(N/N=C(\C)c4cc(OC)c(OC)c(OC)c4)n3)cc2c1`, the growth is 99.7% in assay [1]; 94.7% in assay [2]; 90.8% in [3]; 94.2% in assay [4]; 78.7% in [5]; 145% in assay [7]. In addition, the growth in assay [8] was 81.3%; in assay [9], 81%; in assay [10], 70.4%; in [11], 72.9%; in assay [12], 86.2%; in assay [13] it was 109%. Moreover, the growth in assay [14] is 86.5%; in assay [15], 172%; in assay [16] it was 91.2%; in assay [17], 110%; in assay [18], 110%; in assay [19], 77.9%.

Turning to `O=C1Nc2cc(-c3ccc(NS(=O)(=O)c4ccc(C(F)(F)F)cc4)cc3)ccc2/C1=C/c1ccc[nH]1`, the growth in assay [1] was 22.5%; in assay [2] it was 19.5%; in [3] it was 31.1%; in [4], 32.5%; in assay [5] it was 31.1%; in assay [6] it was 32.9%. For the same compound, the growth in assay [7] was 28.9%; in [8], 18.5%; in [9], 6.52% (active); in assay [10] it was 4.6% (active); in [11], 26%; in [12] it was 57%. Besides, the growth in [13] is 45.1%; in assay [14], 31.5%; in assay [15], 57.7%; in [16] it was 61.3%; in assay [17] it was 39.8%; in [18] it was 40.6%. Also, the growth in assay [19] was 40.5%.

On to `CCOC(=O)c1ccc(NC(=S)NC(=O)c2ccc(NC(=O)C(C)C)cc2OC)cc1`, for which the growth is 48.5% in assay [1]; 36.1% in [2]; 51.7% in assay [3]; 85.7% in assay [4]; 64.6% in [5]; 53.7% in [6]. Besides, the growth in assay [7] was 86.7%; in assay [8] it was 9.79% (active); in assay [9] it was -60.3% (active); in [10], 0.956% (active); in assay [11], 0.989% (active); in assay [12], 35.1%. Moreover, the growth in assay [13] was 90.1%; in assay [14] it was 27.2%; in assay [15], 100%; in assay [16] it was 64.5%; in assay [17] it was 57.4%; in assay [18], 86.7%. Moreover, the growth in assay [19] is 23%.

On to `S=C(Nc1ccc(OCc2nc3ccc(Cl)cc3[nH]2)cc1)NC1CCCCC1`, for which the growth in assay [1] is -44.9% (active); in [2], -7.76% (active); in assay [3], -7.63% (active); in assay [4] it was -10.8% (active); in [5], -16% (active); in assay [7] it was -1.77% (active). For the same compound, the growth in assay [8] is 5.6% (active); in assay [9], 1.31% (active); in assay [10] it was -27.3% (active); in [11] it was -13.1% (active); in assay [12], -10% (active); in assay [13], -12.8% (active). In addition, the growth was 10.6% in assay [14]; 29.2% in [15]; 7.22% (active) in assay [16]; -3.28% (active) in [17]; 14.8% in assay [18]; -14.8% (active) in [19].

Consider `Cc1ccc(S(=O)(=O)N(CCn2ccnc2[N+](=O)[O-])CCn2ccnc2[N+](=O)[O-])cc1`, for which the growth in [1] was 105%; in assay [2], 95.5%; in assay [3], 76.4%; in assay [4], 98.4%; in [5], 101%; in assay [6] it was 89.2%. Also, the growth was 112% in assay [7]; 100% in assay [8]; 99.8% in [9]; 94.2% in assay [10]; 102% in [11]; 101% in [12]. The growth in assay [13] was 103%; in [14], 107%; in assay [15] it was 109%; in [16] it was 109%; in assay [17], 124%; in assay [18] it was 103%. Further, the growth in assay [19] is 104%.

Turning to `COc1ccc(-c2nc3ccccc3n2CC(=O)N=Nc2c(O)[nH]c3ccc(OC)cc23)cc1`, the growth was 23.9% in assay [1]; 77.8% in [2]; 68.5% in [3]; 43.8% in assay [4]; 10.1% in assay [5]; -53.5% (active) in assay [6]. Besides, the growth was 88.3% in assay [7]; 62.9% in [8]; 35.8% in [9]; 0.469% (active) in assay [10]; 52% in assay [11]; 6.22% (active) in assay [12]. The growth in assay [13] was 86.8%; in [14], 50.8%; in assay [15], 104%; in assay [17], 35.5%; in [18] it was 30.3%; in [19], 48%.
